Laboratory results as given in PubChem BioAssay (NCI).
About 83,000 compounds went through this panel and 20% of them were active in at least one assay; those are over-represented in the sample as a whole.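 A percent growth of 40 corresponds to 60% growth inhibition; 0 means no net growth; -100 means all cells died. Active threshold: below 10.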 Unmarked numbers belong to inactive results. Calls of active or inactive are those of the source.

Tests used:
Assay in all cases: NCI-60 one-dose screen, 48 h (100 = growth as untreated, 0 = no growth, -100 = all killed)
[1] = system: NCI-H23 lung; conditions: 10 µM unless noted
[2] = system: NCI-H460 lung; conditions: 10 µM unless noted
[3] = system: K-562 leukemia; conditions: 10 µM unless noted
[4] = system: RXF 393 renal; conditions: 10 µM unless noted
[5] = system: SF-295 CNS; conditions: 10 µM unless noted
[6] = system: M14 melanoma; conditions: 10 µM unless noted
[7] = system: HT29 colon; conditions: 10 µM unless noted
[8] = system: U251 CNS; conditions: 10 µM unless noted
[9] = system: SK-MEL-5 melanoma; conditions: 10 µM unless noted
[10] = system: UO-31 renal; conditions: 10 µM unless noted
[11] = system: CAKI-1 renal; conditions: 10 µM unless noted
[12] = system: A498 renal; conditions: 10 µM unless noted
[13] = system: HL-60(TB) leukemia; conditions: 10 µM unless noted
[14] = system: CCRF-CEM leukemia; conditions: 10 µM unless noted
[15] = system: RPMI-8226 leukemia; conditions: 10 µM unless noted
[16] = system: HS 578T breast; conditions: 10 µM unless noted
[17] = system: T-47D breast; conditions: 10 µM unless noted
[18] = system: BT-549 breast; conditions: 10 µM
[19] = system: HCT-116 colon; conditions: 10 µM unless noted
[20] = system: HCC-2998 colon; conditions: 10 µM unless noted

| SMILES | growth [1] [%] | growth [2] [%] | growth [3] | growth [4] | growth [5] [%] | growth [6] | growth [7] | growth [8] | growth [9] | growth [10] | growth [11] | growth [12] [%] | growth [13] | growth [14] | growth [15] | growth [16] [%] | growth [17] | growth [18] | growth [19] | growth [20] |
| --- | --- | --- | --- | --- | --- | --- | --- | --- | --- | --- | --- | --- | --- | --- | --- | --- | --- | --- | --- | --- |
| COc1cc(C2(C#N)CCN(C)CC2)cc(OC)c1OC | 104 | 102 | 97.5% | 114% | 98.8 | 90.9% | 101% | 101% | 107% | 79.8% | 79.1% | 88.4 | 95% | 116% | 106% | 100 | 98.1% | 101% | 91.8% |  |
| CCCCN(CCCC)CC(O)c1ccccc1 (stereo unspecified) | 100 | 110 | 103% | 116% | 103 | 100% | 109% | 100% | 118% | 100% | 107% | 82.6 | 111% | 99.8% | 113% | 97.5 | 127% | 124% | 114% | 102% |
| ClCCN(CCCl)C(c1ccccc1)c1ccc(Cl)cc1 (stereo unspecified) | 77.3 |  | 42.6% | 88.4% | 75.5 | 90.4% | 63% | 82.6% | 54.9% | 104% | 10.1% |  | 15.1% | 15.3% | 42.1% |  | 103% | 93.7% | 79.5% | 68.6% |
| CC(=O)O[C@H]1CCC2(C)C(=CCC3C2CCC2(C)/C(=N/OC(=O)c4ccc(N(CCCl)CCCl)cc4)CCC32)C1 (stereo partly specified) | 45.8 | 21 | 5% (active) | 44.1% | 63.5 | 59.4% | 32.6% | -27.2% (active) | 73.2% | -11.9% (active) | 50.2% | 57 | 17.5% |  | 26.6% | 27 | 17.7% | 51.4% | 9.02% (active) | 80.3% |
| CN1CCN(C(=O)COc2ccc(/C=C3\CC4C5CC=C6CC(Cl)CCC6(C)C5CCC4(C)C3=O)cc2)CC1 (stereo unspecified) | 71.2 | 17.2 | 18.3% | 79% | 82.8 | -13% (active) | -9.75% (active) | 34.1% | 80.4% | 99.9% | 70.1% | 75.3 | 38.3% | 49.3% | 53.5% |  | 71.2% | 87.3% | 34.6% | 90.6% |
| O=S(=O)(c1ccc(Cl)cc1)C(Cl)(Cl)Cl | 40.6 | 80.4 | 19.6% | -5.22% (active) | 78.2 | 8.38% (active) | 12.2% | 52.1% | 42.5% | 9.42% (active) | -6.81% (active) | 56.4 | 1.02% (active) | 25.3% | 18% | 55.8 | 11.4% | 34.1% | 42.2% | 18.3% |
| CC(=O)[O][Hg][CH2]C1(C)COC(C)([CH2][Hg][O]C(C)=O)CO1 (stereo unspecified) | 65.4 | 78.1 | -30.8% (active) |  | 69.2 | 39% | -25.6% (active) | -96.2% (active) | -35.9% (active) | -39.3% (active) | -100% (active) | 75.8 | 74.4% | -65.3% (active) | 26% | 84.3 | 4.43% (active) | -100% (active) | -86.2% (active) | 4.37% (active) |
| CN1CC2CCC(C1)C2=O | 106 | 104 | 93.1% | 119% |  | 98.2% | 100% | 101% | 101% | 62.7% | 91.7% | 110 | 96.3% | 94.4% | 98.9% | 108 | 102% | 88.8% | 95.4% | 114% |
| Nc1ccc([N+](=O)[O-])c2c1Oc1ccccc1O2 | 94.3 | 111 | 113% | 49.5% | 85.1 | 106% | 103% | 90.2% | 96.7% | 10% | 58.3% | 72.9 | -17.4% (active) | 91.2% | 105% | 100 | 72.7% | 87% | 99.7% | 108% |
| CC(=O)C1C(=O)N(C)C(=O)N(C)C1=O | 121 | 102 | 108% | 107% |  | 110% | 102% | 96.1% | 99.7% | 96.1% | 102% | 83.2 | 104% | 97.2% | 99.7% | 107 | 106% | 106% | 106% | 112% |
| O=S(=O)(Cl)c1ccccc1 (tested in a mixture with another compound) | 106 | 103 |  | 99.1% |  | 102% | 101% | 93.7% | 99.2% | 85% | 109% | 85 |  | 114% | 96.6% | 102 | 97.7% | 99.5% |  | 100% |
| CC1(C)N=C(N)N=C(N)N1c1ccc(OCCCCNC(=O)c2ccc(S(=O)(=O)F)cc2)c(Cl)c1 | 68.1 | 19.8 | 16.2% | 76.3% |  | 70.1% | 27.6% | 57.2% | 51.4% | 77% | 99.2% | 105 | 36.2% | 31% | 89.9% |  | 104% | 79.5% |  | 83.1% |
| N#[N+]c1nc2nc(N)[nH]c(=O)c2[nH]1 | 103 | 101 | 101% | 111% | 101 |  | 104% | 91.5% | 92.5% | 72% |  | 107 | 100% | 95.1% | 97% | 92.9 | 100% |  | 96.8% | 104% |
| O=C1NC(=S)NC(=O)C1=Cc1ccccc1 | 86.2 | 104 |  | 115% | 97.9 | 108% | 139% | 103% | 98.7% | 87.7% | 95% |  |  |  | 130% | 95.9 | 93.4% |  | 107% | 106% |
| CC(=O)O[C@H]1CCC2C3CCC4=C/C(=N/O)CCC4(C)C3CCC21C (stereo partly specified) | 90 | 89.6 | 45.9% | 102% |  | 79.9% | 76% | 83.3% | 87.4% | 65.1% | 80.5% | 53.1 | 23.1% |  | 89.4% | 55.2 | 95.6% | 84.9% | 75.3% | 83.9% |
| COc1cc[c]([Hg][Cl])cc1 | 47 | 43.9 | 17% | -42.2% (active) | 93.3 | 17% | 48.5% | -26% (active) | 30.5% | 96.6% | 78.6% | 84.8 | -22.4% (active) | -20.8% (active) | 41.5% | 30.5 | -3.04% (active) | 45.5% | 48.4% | 88.7% |
| Cc1cccc(N=C2c3cc([N+](=O)[O-])ccc3-c3c2cc([N+](=O)[O-])cc3[N+](=O)[O-])c1 | 56.5 | 33.5 | 23.1% | 72.2% | 97.8 |  | 21.3% | 40.3% | 71% |  | 67.8% | 74.5 | 46.7% | 21.4% | -8.81% (active) | 101 | -25.1% (active) | 81.8% | -0.611% (active) |  |
